Consider 1 molecule from ChEMBL document CHEMBL4649986, “Chemical probes and inhibitors of bromodomains outside the BET family” (Medchemcomm, 2016).

Test [1] concerns the target Bromodomain-containing protein 4 (Homo sapiens) (UniProt O60885). Conditions: Compound concentration 10.0 uM, Protein concentration 2.0 uM.
The target of test [2] is T1, Transcription intermediary factor 1-alpha (Homo sapiens) (UniProt O15164).
T1 sequence (whole entry): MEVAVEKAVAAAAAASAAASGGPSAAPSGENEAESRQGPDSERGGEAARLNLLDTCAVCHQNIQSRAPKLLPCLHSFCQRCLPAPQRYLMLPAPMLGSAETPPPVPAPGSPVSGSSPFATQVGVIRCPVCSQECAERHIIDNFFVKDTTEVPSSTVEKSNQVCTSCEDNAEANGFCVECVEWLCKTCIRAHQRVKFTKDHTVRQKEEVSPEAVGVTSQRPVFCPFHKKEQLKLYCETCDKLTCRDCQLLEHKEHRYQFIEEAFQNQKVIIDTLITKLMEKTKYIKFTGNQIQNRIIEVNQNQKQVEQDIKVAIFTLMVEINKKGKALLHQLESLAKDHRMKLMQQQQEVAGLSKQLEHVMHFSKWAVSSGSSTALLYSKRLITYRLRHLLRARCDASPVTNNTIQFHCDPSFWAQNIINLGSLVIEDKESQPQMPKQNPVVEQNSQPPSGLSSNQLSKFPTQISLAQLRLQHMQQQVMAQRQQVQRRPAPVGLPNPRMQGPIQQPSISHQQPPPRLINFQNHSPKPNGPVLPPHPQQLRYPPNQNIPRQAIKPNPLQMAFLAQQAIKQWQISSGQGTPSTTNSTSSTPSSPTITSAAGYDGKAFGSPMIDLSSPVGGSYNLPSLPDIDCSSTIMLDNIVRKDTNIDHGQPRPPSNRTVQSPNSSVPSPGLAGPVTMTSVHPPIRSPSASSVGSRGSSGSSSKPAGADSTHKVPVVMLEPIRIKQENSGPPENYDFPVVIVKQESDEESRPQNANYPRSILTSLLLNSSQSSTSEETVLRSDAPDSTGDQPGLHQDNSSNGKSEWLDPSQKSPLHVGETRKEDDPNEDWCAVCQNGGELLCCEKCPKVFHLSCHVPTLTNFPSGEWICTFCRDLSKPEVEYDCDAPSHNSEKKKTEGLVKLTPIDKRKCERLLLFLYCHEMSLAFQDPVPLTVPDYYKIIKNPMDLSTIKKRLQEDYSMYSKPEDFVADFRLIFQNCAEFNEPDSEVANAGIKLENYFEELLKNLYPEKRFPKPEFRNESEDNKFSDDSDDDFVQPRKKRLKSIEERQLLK
The following applies: Compound concentration 10.0 uM, Protein concentration 2.0 uM.

As for `CCCS(=O)(=O)c1nc(NC2CC2)cc(-c2ccc3c(ccn3C3CC(C)(C)NC(C)(C)C3)c2)n1`, the ΔTm in test [1] stood at 0.53 °C; in test [2] it was 0.33 °C.
